The source of these data is PubChem BioAssay (Tox21).

Values without a mark were called inactive. Results filed as inconclusive are left out. Activity calls are given as the source filed them. Unless noted, calls follow the shape of the dose curve; as a rule, active = well fitted curve in the direction sought with a large enough effect in the repeat runs; inconclusive = weak or mixed curves; inactive = no such curve, though single readings can be large; an effect the other way counts as inactive or inconclusive.

The nature of experiment [1]: qHTS assay to identify small molecule antagonists of the estrogen related receptor (ERR) signaling pathway from Tox21 library - cell viability counter screen (AID 1224834). Also: nearly all actives have a fitted effect of over 30% in size. Also: potency is read from the fitted curve at half-maximal effect. An outline of the steps:
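Multiplexed viability counter screen in ERR cells: 17.5 h compound exposure at 37 C, CellTiter-Fluor added, 30 min at 37 C/5% CO2, fluorescence read.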
In general terms: In qHTS, concentration-response curves come from the screen itself.

Experiment [2] concerns the target Luciferin 4-monooxygenase (Photinus pyralis) (UniProt P08659). Nature of the experiment: qHTS assay to identify small molecule inhibitors of firefly luciferase (AID 1224835). Also: nearly all actives have a fitted effect of over 25% in size. Also: potency is read from the fitted curve at half-maximal effect. An outline of the steps:
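Quantitative HTS format; KM concentrations of both substrates. Purified P. pyralis FLuc activity quantified from luminescence images.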

The target of experiment [3] is Nuclear receptor subfamily 1 group I member 3 (Homo sapiens) (UniProt Q14994). Nature of the experiment: qHTS assay to identify small molecule agonists of the constitutive androstane receptor (CAR) signaling pathway (AID 1224839).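 Also: HepG2 cells stably carrying human CAR and a CYP2B6 luciferase reporter; nearly all actives have a fitted effect of over 15% in size.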 An outline of the steps: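 In this screen, CAR-driven CYP2B6 promoter activity is measured by luminescence in HepG2-CYP2B6-hCAR cells after 24 h with test compounds and 0.75 uM PK11195 (final concentration).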

The nature of experiment [4]: qHTS assay to identify small molecule antagonists of the estrogen related receptor signaling pathway with the pleiotropic PPARgamma coactivator (PGC) from Tox21 10K library - cell viability counter screen (AID 1224840; active = well fitted cell-killing curve with a large enough effect in the repeat runs, not every such curve was filed as active; also: nearly all actives have a fitted effect of over 40% in size; also: potency is read from the fitted curve at half-maximal effect). A digest of the protocol:
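Fluorescence read-out of CellTiter-Fluor viability reagent, added after cells had been exposed to compound in DMSO for 17.5 h at 37 C; 30 min development at 37 C/5% CO2. Cells: PGC/ERR line, 2,000/well.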

Experiment [5] addresses Thyrotropin receptor (Homo sapiens) (UniProt P16473). Nature of the experiment: qHTS assay to identify small molecule agonists of the thyroid stimulating hormone receptor (TSHR) signaling pathway (AID 1224843; calls by dose curve; also: nearly all actives have a fitted effect of over 45% in size). An outline of the steps:
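Using 15 concentrations per compound in triplicate, cAMP production was monitored in TSHR-HEK293 cells after 30 min compound incubation at RT; HTRF reagents followed, with fluorescence intensity recorded after 1 h.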

Experiment [6] can be described thus: qHTS assay to identify small molecule agonists of the hypoxia (HIF-1) signaling pathway - cell viability counter screen (AID 1224844; calls by dose curve; also: nearly all actives have a fitted effect of over 50% in size). An outline of the steps: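 CellTiter-Glo luminescence read-out, 30 min RT, taken in the same wells as the beta-lactamase HRE reporter assay; HRE-bla ME-180 cells, 0.5% dialyzed FBS, 17 hr compound treatment at 37C, 5% CO2.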
Experiment [7] can be described thus: qHTS assay to identify small molecule agonists of H2AX (AID 1224845; active = well fitted activation curve with a large enough effect in the signal ratio in the repeat runs, not every such curve was filed as active; the % refers to the signal ratio). A digest of the protocol:
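Wild-type CHO-K1 cells plated overnight, then exposed 3 hr at 37C to compounds at 15 concentrations (0.76% DMSO). Lysed, then HTRF anti-pH2AX(S139)-cryptate/anti-H2AX-d2 detection after 24 hr at room temperature; emissions 665 and 620 nm.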

The nature of experiment [8]: qHTS RealTime-Glo MT Cell Viability Assay in HepG2 cells - 24 hour (AID 1224867). Also: nearly all actives have a fitted effect of over 50% in size. A digest of the protocol: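 Compound treatment began 5 h after plating HepG2 cells (600/well) with NanoLuc luciferase and prosubstrate. Plates stayed at 37 C for 40 h; luminescence was captured at six time points, 0 h through 40 h.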
Experiment [9] in a line: qHTS assay to identify small molecule agonists of the constitutive androstane receptor (CAR) signaling pathway - cell viability counter screen (AID 1224836). Also: nearly all actives have a fitted effect of over 45% in size. Also: potency is read from the fitted curve at half-maximal effect. An outline of the steps:
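Compound titrations (15 concentrations) went onto HepG2-CYP2B6-hCAR cells 4 h after seeding, alongside PK11195 at a final 0.75 uM; a 23 h, 37 C/5% CO2 incubation preceded CellTiter-Fluor viability measurement.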

Experiment [10] has as its target Nuclear receptor subfamily 1 group I member 3 (Homo sapiens) (UniProt Q14994). Put plainly: qHTS assay to identify small molecule antagonists of the constitutive androstane receptor (CAR) signaling pathway (AID 1224838).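 Also: HepG2 cells stably expressing hCAR with CYP2B6 luciferase reporter stimulated by CITCO; nearly all actives have a fitted effect of over 40% in size.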 Also: potency is read from the fitted curve at half-maximal effect. A digest of the protocol:
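Read-out: ONE-Glo luciferase luminescence after 30 min at room temperature. HepG2-CYP2B6-hCAR double-stable cells, compounds in 15-point titration plus 50 nM CITCO final, 24 h at 37 C/5% CO2.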

Experiment [11] is described as follows: qHTS assay to identify small molecule antagonists of the estrogen related receptor signaling pathway with the pleiotropic PPARgamma coactivator (PGC) from Tox21 10K library (AID 1224841; call rule not given here; also: actives are mostly falling curves and most rising ones were filed inactive; nearly all actives have a fitted effect of over 50% in size; also: potency is read from the fitted curve at half-maximal effect). A digest of the protocol: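 Luminescence read-out (One-Glo luciferase reagent, 30 min at room temperature) from PGC/ERR cells exposed to DMSO-dissolved test compounds for 18 h at 37 C; cells, 2,000 per well, had been preincubated 6 h before compound transfer.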

Experiment [12] is described as follows: qHTS assay to identify small molecule agonists of the estrogen related receptor signaling pathway with the pleiotropic PPARgamma coactivator (PGC) from Tox21 10K library (AID 1224842). Also: nearly all actives have a fitted effect of over 15% in size. A digest of the protocol: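 PGC/ERR reporter cells (NTP line) were seeded 2,000 per well, rested 6 h at 37 C/5% CO2, then pin-dosed with compounds in DMSO for 18 h at 37 C; luciferase read by One-Glo luminescence after 30 min at room temperature.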

The nature of experiment [13]: qHTS assay to identify small molecule agonists of the hypoxia (HIF-1) signaling pathway (AID 1224846; active = well fitted activation curve with a large enough effect in the signal ratio in the repeat runs, not every such curve was filed as active; the % refers to the signal ratio). A digest of the protocol: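 Beta-lactamase FRET read-out (CCF4-AM substrate) from ME-180 cells carrying an HRE-driven bla reporter, after 17 hrs compound exposure at 37C/5% CO2. Cells were seeded at 2,000 per well in 0.5% dialyzed FBS medium and preincubated 5 hrs.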

Experiment [14] can be described thus: qHTS assay to identify small molecule agonists of H2AX - cell viability counter screen (AID 1224847; calls by dose curve; also: nearly all actives have a fitted effect of over 30% in size; also: potency is read from the fitted curve at half-maximal effect). A digest of the protocol:
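Read-out: CellTiter-Glo luminescence, 30 min RT. Cells: wild-type CHO-K1, 1000/well, 10% FBS, plated overnight at 37C. Treatment: 15 concentrations, 3 hr, 37C, 0.76% DMSO.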

Experiment [15] in a line: qHTS assay to identify small molecule antagonists of the estrogen related receptor (ERR) signaling pathway from Tox21 library (AID 1224848). Also: nearly all actives have a fitted effect of over 50% in size. Also: potency is read from the fitted curve at half-maximal effect. A digest of the protocol:
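Tox21 10K compounds in DMSO tested for ERR pathway antagonism in NTP's ERR cell line; 18 h, 37 C exposure; ONE-Glo luminescence.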

The nature of experiment [16]: qHTS assay to identify small molecule agonists of the estrogen related receptor (ERR) signaling pathway from Tox21 library (AID 1224849; calls by dose curve; also: nearly all actives have a fitted effect of over 15% in size). The conditions noted are these: ERR reporter cell line, ONE-Glo luciferase, 18 h; at 92.4 µM (top of the series) unless noted. A digest of the protocol:
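Luminescence readout (ONE-Glo, 30 min RT) after 18 h compound exposure at 37 C of NTP-supplied ERR reporter cells; cells were plated 6 h before compound addition by pin tool.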

A short description of experiment [17]: qHTS RealTime-Glo MT Cell Viability Assay in HEK293 cells - 32 hour (AID 1224868). Also: nearly all actives have a fitted effect of over 50% in size. Also: potency is read from the fitted curve at half-maximal effect. A digest of the protocol:
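Quantitative high-throughput screen of the Tox21 10K library in HEK293: cells and RealTime-Glo reagents plated together, compound added at 5 h, luminescence monitored through 40 h at 37 C.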

The nature of experiment [18]: A CellTox Green Cytotoxicity Assay to monitor cytotoxicity in HEK293 cells - 0 hour (AID 1224869). Also: nearly all actives have a fitted effect of over 50% in size. A digest of the protocol: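 Read-out: fluorescence of a cell-impermeant cyanine dye staining DNA of dead cells, proportional to cytotoxicity. HEK293, 600 cells/well with reagent, compound (23 nL DMSO) added after 5 h; reads at 0, 8, 16, 24, 32, 40 h.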
A short description of experiment [19]: qHTS assay to identify small molecule antagonists of the constitutive androstane receptor (CAR) signaling pathway - cell viability counter screen (AID 1224837). Also: nearly all actives have a fitted effect of over 45% in size. An outline of the steps:
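Read-out: CellTiter-Fluor fluorescence after 23 hr at 37 C/5% CO2. Cells: HepG2 double-stable for hCAR and CYP2B6-2.2kb. Compounds tested at 15 concentrations in the presence of CITCO, final concentration 50 nM.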
% is scaled to controls: 0 for no effect and ±100 for the full control effect.

Nuclear receptor subfamily 1 group I member 3 (Homo sapiens), sequence (Q14994 whole entry, looked up): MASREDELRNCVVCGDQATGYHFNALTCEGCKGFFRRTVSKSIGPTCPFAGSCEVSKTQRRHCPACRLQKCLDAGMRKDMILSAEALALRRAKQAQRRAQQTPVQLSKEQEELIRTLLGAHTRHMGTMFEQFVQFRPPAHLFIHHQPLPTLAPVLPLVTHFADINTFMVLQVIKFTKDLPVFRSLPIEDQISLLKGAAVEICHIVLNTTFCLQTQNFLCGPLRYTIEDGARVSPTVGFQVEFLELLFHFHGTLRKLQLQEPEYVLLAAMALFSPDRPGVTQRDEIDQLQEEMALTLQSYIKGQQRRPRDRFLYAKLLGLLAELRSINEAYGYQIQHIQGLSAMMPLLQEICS
Thyrotropin receptor (Homo sapiens), sequence (P16473 whole entry, looked up): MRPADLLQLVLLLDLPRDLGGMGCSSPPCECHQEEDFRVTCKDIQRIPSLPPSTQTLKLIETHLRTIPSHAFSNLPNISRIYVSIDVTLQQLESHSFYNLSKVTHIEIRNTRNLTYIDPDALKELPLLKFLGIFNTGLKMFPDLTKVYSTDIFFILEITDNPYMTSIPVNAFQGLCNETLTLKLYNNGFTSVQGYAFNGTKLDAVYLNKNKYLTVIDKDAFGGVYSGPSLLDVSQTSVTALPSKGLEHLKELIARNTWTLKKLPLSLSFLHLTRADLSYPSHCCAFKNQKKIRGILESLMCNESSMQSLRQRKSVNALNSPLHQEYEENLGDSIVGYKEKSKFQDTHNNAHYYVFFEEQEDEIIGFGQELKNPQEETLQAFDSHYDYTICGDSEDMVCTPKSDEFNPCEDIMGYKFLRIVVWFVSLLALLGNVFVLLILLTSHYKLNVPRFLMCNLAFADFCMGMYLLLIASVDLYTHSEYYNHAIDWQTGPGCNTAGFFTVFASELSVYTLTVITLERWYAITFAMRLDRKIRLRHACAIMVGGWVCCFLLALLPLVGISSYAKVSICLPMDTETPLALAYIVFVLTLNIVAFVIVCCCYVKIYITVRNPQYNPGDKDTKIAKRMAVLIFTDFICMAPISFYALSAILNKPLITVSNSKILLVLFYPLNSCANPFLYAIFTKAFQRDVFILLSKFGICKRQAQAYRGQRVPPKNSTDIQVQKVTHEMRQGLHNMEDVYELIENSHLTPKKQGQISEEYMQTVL
Luciferin 4-monooxygenase (Photinus pyralis), sequence (P08659 whole entry, looked up): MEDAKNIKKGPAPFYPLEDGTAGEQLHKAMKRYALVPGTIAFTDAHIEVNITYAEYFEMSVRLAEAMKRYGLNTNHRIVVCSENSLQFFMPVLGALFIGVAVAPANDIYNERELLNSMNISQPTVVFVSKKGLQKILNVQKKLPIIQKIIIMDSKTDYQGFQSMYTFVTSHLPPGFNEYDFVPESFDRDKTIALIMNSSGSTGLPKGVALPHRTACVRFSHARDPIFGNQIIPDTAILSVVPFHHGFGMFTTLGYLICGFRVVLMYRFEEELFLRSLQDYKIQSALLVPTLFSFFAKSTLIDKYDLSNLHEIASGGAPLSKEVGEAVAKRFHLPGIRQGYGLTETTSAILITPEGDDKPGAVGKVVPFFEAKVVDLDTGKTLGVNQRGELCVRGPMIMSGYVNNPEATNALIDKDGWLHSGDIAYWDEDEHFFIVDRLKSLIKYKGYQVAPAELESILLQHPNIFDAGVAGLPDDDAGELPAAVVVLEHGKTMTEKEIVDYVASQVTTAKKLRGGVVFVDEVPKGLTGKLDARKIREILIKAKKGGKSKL

Regarding `CCOC(=O)[C@]1(c2ccccc2)Oc2ccccc2[C@@H]1N`, the Potency result in experiment [1], in experiment [2], in [3], in [4], in [5] and in experiment [6] was “inactive” in each case. The Potency entry in experiment [7] and in experiment [8] was “inactive” throughout.

Consider `O=C(N[C@H](c1ccccc1)[C@@H]1CN2CCC1CC2)c1c(Cl)ccc(C(F)(F)F)c1Cl`, for which the Potency in experiment [1] is 49.3 µM (active); in experiment [9], 98.4 µM (active); in experiment [10] it was 13.9 µM (active); in [11], 31.1 µM (active); in [14], 182 µM (active); in [15], 39.2 µM (active). Besides, the Potency in experiment [17] is 70.2 µM (active). For the same molecule, the Potency entry in experiment [2], in experiment [3], in experiment [12], in experiment [6] and in experiment [18] was “inactive” in each case. Besides, the molecule was called inactive in experiment [13]. The activity change, positive = activation in experiment [16] was -42.3%.

`Nc1ccc(N=Nc2ccc(-c3ccc(N=Nc4c(S(=O)(=O)O)cc5cc(S(=O)(=O)O)c(N=Nc6ccccc6)c(O)c5c4N)cc3)cc2)c(N)c1`: the Potency is 31.3 µM (active) in [1], 20.4 µM (active) in experiment [2], 35.1 µM (active) in experiment [4] and 11.5 µM (active) in [14]. Moreover, the Potency result in [9], in experiment [6], in [8], in experiment [17] and in experiment [18] was “inactive” throughout. In [13], the result was inactive.

As for `CCOP(=S)(OCC)SCSCC`, the Potency result in experiment [1], in [2], in [9], in experiment [19], in experiment [4] and in [6] was “inactive” each time. The Potency result in [7], in [14], in experiment [8], in experiment [17] and in experiment [18] was “inactive” each time. Also, in experiment [13], the outcome was inactive.

As for `CCCCCCCCCCOC(=O)c1ccccc1C(=O)OCCCCCCCCCC`, the Potency entry in experiment [2], in experiment [9], in [19], in experiment [10], in [3] and in experiment [4] was “inactive” throughout. The Potency result in [11], in experiment [12], in experiment [5], in experiment [6], in experiment [7] and in experiment [14] was “inactive” each time. Besides, the Potency result in [15], in experiment [8], in experiment [17] and in experiment [18] was “inactive” in each case. Also, the molecule was classed as inactive in experiment [13]. Besides, the activity change, positive = activation in [16] was 1.79%.

For `BrCCCCBr`, the Potency entry in experiment [1], in experiment [2], in experiment [9], in experiment [19], in experiment [4] and in experiment [5] was “inactive” each time. Besides, the Potency result in experiment [6], in experiment [7], in experiment [14], in experiment [8], in experiment [17] and in experiment [18] was “inactive” each time. In [13], the outcome was inactive.

As for `O=C(C(Cl)(Cl)Cl)C(Cl)(Cl)Cl`, the Potency entry in experiment [1], in [2], in experiment [9], in [19], in experiment [4] and in [6] was “inactive” in each case. Also, the Potency entry in experiment [7], in experiment [14], in [8] and in experiment [17] was “inactive” each time. Further, the molecule was classed as inactive in [13].

With `Cc1cc(=O)[nH]o1`, the Potency entry in [1], in [2], in experiment [9], in experiment [19], in experiment [4] and in [5] was “inactive” throughout. For the same molecule, the Potency result in experiment [6], in experiment [7], in [14], in experiment [8], in [17] and in [18] was “inactive” in each case. For the same molecule, the molecule was classed as inactive in [13].

As for `COP(=S)(OC)Oc1ccc([N+](=O)[O-])cc1Cl`, the Potency in [1] is 48.6 µM (active); in [2], 35.6 µM (active). The Potency entry in experiment [10], in [12], in [5], in [7], in experiment [14] and in experiment [8] was “inactive” in each case. Further, the Potency entry in experiment [17] and in experiment [18] was “inactive” throughout. The result in experiment [13] was inactive. In addition, in experiment [16], the activity change, positive = activation was -29.5%.
